PLK1 PBD inh – blocks phosphopeptide binding to human PLK1 polo-box domain | hit rate 2.8% among 360,000 | AID 720504 | Plk1 PBD binding of FITC phosphopeptide, fluorescence polarization | Potency, µM, for the others: max response, negative = inhibition, usual class: inhibitors | P53350; note: series mostly up to about 57 µM; % is set by controls: 0 for no effect and ±100 for the full control effect; nearly all actives have a fitted effect of over 65% in size
HP1b binding inh – inhibitors of HP1-beta chromodomain binding to methylated histone tails; AlphaScreen HP1-beta / biotin-H3K9me3 peptide binding; Potency, µM (top dose mostly 114 µM), for the others: at the highest dose activity change, negative = inhibition, hits mostly inhibitors; P83916; hit rate 0.56% among 390,000; note: nearly all actives have a fitted effect of over 70% in size
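AlphaScreen: HP1-beta (50 nM) preformed 30 min with biotin-H3(1-18)K9me3 peptide (50 nM) in PBS pH 7.4, 0.01% Tween-20. Compound added for 30 min at RT, then streptavidin donor/nickel chelate acceptor beads (10 ug/mL) for 30 min.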
12-LOX inh – blocks human arachidonate 12S-lipoxygenase; P18054; AID 1671190; hit rate 1.1% among 580,000; Potency, µM (titrated, usually from 108 µM), without a hit: top-dose activity change, negative = inhibition, hits mostly inhibitors; purified 12hLO, xylenol orange hydroperoxide absorbance; note: % is set by controls: 0 for no effect and ±100 for the full control effect
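Purified human 12hLO (150 nM final) in 25 mM Hepes, 0.01% Triton X-100, pH 7.0 was preincubated 15 min at room temperature with compound. Then 40 uM arachidonic acid was added, 30 min. Hydroperoxide was read by Fe-XO absorbance ratio 573/405 nm.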
G9a inh – G9a (human) methyltransferase inhibition. G9a H3K9 monomethylation, AlphaScreen, 2 h. Potency, µM (top dose mostly 102 µM), for the others: at the top dose activity, negative = inhibition, actives largely listed as inhibitors. hit rate 8.8% among 350,000. AID 504332; note: % is set by controls: 0 for no effect and ±100 for the full control effect; nearly all actives have a fitted effect of over 75% in size
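Readings reflect AlphaScreen signal from monomethyl-H3K9 antibody detection. HMT at 20 nM; substrate b-H3K9 500 nM; cofactor SAM 20 uM; 2 h RT reaction; compounds tested as titrations in qHTS with 15 min preincubation.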
BAZ2B inh – BAZ2B (human) inhibition; hit rate 4.4% among 360,000; Potency, µM (doses to about 114 µM), inactives show at the highest dose activity change, negative = inhibition, hits mostly inhibitors; AlphaScreen BAZ2B-H3K14Ac peptide displacement; note: % is set by controls: 0 for no effect and ±100 for the full control effect; nearly all actives have a fitted effect of over 60% in size
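Inhibition is scored as reduced AlphaScreen emission. The BAZ2B/b-H3(5-23)K14Ac complex (50 nM each) in PBS pH 7.4, 0.01% Tween-20 meets compound (up to 110 uM) for 30 min at RT before bead addition.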
JMJD2A Tudor – JMJD2A Tudor domain (human) inhibition. O75164. AlphaScreen JMJD2A-Tudor / H3K4me3 peptide binding. Potency, µM (titrated, usually from 114 µM), without a hit: top-dose activity change, negative = inhibition, actives largely listed as inhibitors. hit rate 4.4% among 390,000. AID 504339; note: % is set by controls: 0 for no effect and ±100 for the full control effect; nearly all actives have a fitted effect of over 50% in size
An asterisk follows results filed as active; u = inconclusive; x = no result given; [ ] = another dose, or the depositor's remark. Shown are actives, neighbours in structure and some others; about 9% of the full set was active somewhere. Calls come from the whole dose curve; as a rule, active = well fitted curve in the direction sought with a large enough effect; inconclusive = small, poorly fitted or top-dose-only effect, or another doubt; inactive = no such curve, though single readings can be large; an effect the other way counts as inactive or inconclusive. Potency is the fitted concentration of half-maximal effect.

SMILES	PLK1 PBD inh	HP1b binding inh	12-LOX inh	G9a inh	BAZ2B inh	JMJD2A Tudor
C=CCN1CCN(C(=O)c2cc3c(s2)CCCC3)CC1	-16%	23%	-2%	11%	-20%	-17%
COc1ccc(CCNC(=O)c2ccc(-c3ccc([N+](=O)[O-])cc3Cl)o2)cc1	2%	-12%	u	35µM*	-34%	u
O=S1(=O)CC(N2CCN(Cc3ccccc3F)CC2)CN1Cc1cn(Cc2ccc(C(F)(F)F)cc2)nn1 (configuration not stated)	-1%	x	40µM*	x	x	x
CCOC(=O)C1C(=O)NC(SCC(N)=O)=C(C#N)C1c1ccccc1OCC (configuration not stated)	-24%	-15%	0%	20µM*	-28%	u
Cc1ccc(NS(=O)(=O)c2ccc(-c3cnc(C4CC4)o3)cc2)cc1F	x	x	3.5µM*	x	x	x
COc1ccc(CCNCC(=O)Nc2ccc(C)c(S(=O)(=O)N(C)C)c2)cc1	-13%	u	-18%	14µM*	50µM*	0.79µM*
COC(=O)Nc1ccc(S(=O)(=O)Nc2ccc(C(=O)O)cc2)cc1	-8%	32%	1%	-3%	-23%	4%
O=C(CSc1ccc2nnc(-c3ccncc3)n2n1)Nc1nccs1	-13%	32%	-2%	50µM*	x	-11%
Fc1cccc2sc(Nc3nc4c(F)cccc4s3)nc12	-9%	31%	13%	28%[59 µM]	-5%	-10%
COc1ccc(-c2csc(-c3nc(-c4ccc(Br)s4)cs3)n2)cc1F	x	36%	-18%	-45%[59 µM]	5%	1%
COc1ccccc1CN1CCCn2nc(C)c(-c3cccnc3N3CCOCC3)c21	x	x	13%[176 µM]	x	x	x
Cc1cccc(-n2c(SCC(=O)N3CC(=O)Nc4ccccc43)nc3ccccc3c2=O)c1	3%	6%	-23%	x	-8%	-18%
CCOc1ccccc1-c1c2cc(O)c(=O)cc-2oc2cc(O)c(O)cc12	-10%	-91%	x	10µM*	7.1µM*	1µM*
CCN(Cc1ccccc1)C(=O)COc1cc(=O)n(CC)c2ccccc12	-8%	9%	-14%	10%	-2%	-2%
COc1cccc(-n2c(=O)c3c(C)c(C)sc3n(CC(=O)NCCc3ccc(OC)c(OC)c3)c2=O)c1	x	21%	-20%	-22%[59 µM]	-6%	-9%
Cc1cccn2c(=O)c(C=O)c(Nc3ccccc3)nc12	-1%	23%	x	45µM*	-17%	-14%
CCOCc1[nH]c(=S)[nH]c(=O)c1Cc1ccc(OCC)cc1	27µM*	3%	u	x	0%	-7%[11.4 µM]
O=S(CC(O)c1ccccc1)c1ccccc1 (configuration not stated)	u	x	28µM*	x	x	x
O=C(O)CCCCCN1C(=O)CCC1=O	-5%	59%	0%	22%	-22%	-5%
Cc1cccc(NS(=O)(=O)c2ccc3c(c2)[C@H]2C=CC[C@H]2[C@@H](c2ccc(F)cc2)N3)c1	x	u	u	13µM*	-37%	u
COCc1cc(NCc2cccnc2N(C)Cc2ccccc2)ncn1	x	x	0%	x	x	x
CN(C)Cc1nnc(C2CC(NC(=O)c3coc4ccccc34)C2)n1C (configuration not stated)	x	x	1%	x	x	x
CCc1ncc(CN2CCCC(C(=O)Nc3cccc(-c4cccc(C)c4)c3)C2)cn1 (configuration not stated)	-6%	-13%	11%	-4%	-18%	79µM*
CC(=O)c1cccc(S(=O)(=O)NC2CCCCCC2)c1	-6%	20%	10%	u	-8%	1%
Cn1c(=O)c2c([nH]c(=S)n2Cc2ccc(Cl)cc2)n(C)c1=O	11µM*	u	u	1.3µM*	22µM*	5.6µM*
SMILES	PLK1 PBD inh	HP1b binding inh	12-LOX inh	G9a inh	BAZ2B inh	JMJD2A Tudor
CCn1c(CNC(=O)c2ccccc2F)nnc1SCC(=O)N1CCc2ccccc21	x	x	3%	x	x	x
Cc1ccc(S(=O)(=O)Nc2cc3c(cc2NCc2ccccc2)n(C)c(=O)n3C)c(C)c1	x	-16%	-97%	11µM*	50µM*	u
CC(=O)Nc1ccc(S(=O)(=O)N2CCN=C2SCc2ccc(C)cc2)cc1	-4%	20%	5%	10%	-21%	-21%
O=C(Nc1cccc(-c2nc3ccccc3c(=O)o2)c1)c1ccccc1	21µM*	u	-17%	-28%[59 µM]	-32%	25µM*
CCN1CCN(C(=O)C2=CC(c3ccccc3OC)=NS(=O)(=O)N2C)CC1	x	x	-12%	x	x	x
NS(=O)(=O)c1ccc(-c2ccc(/C=C3\SC(=S)N(C4CCS(=O)(=O)C4)C3=O)o2)cc1 (configuration not stated)	5%	12%	-26%	u	-28%	-20%
COc1ccc(N2CCN(c3ncnc4c3cnn4C)CC2)cc1	x	23%	-21%	14µM*	-18%	-34%
CC(C)Oc1ccccc1OCCN(C)C	-2%	u	u	13µM*	45µM*	32µM*
Cc1ccccc1OCc1nnc(SCC(=O)Nc2ccc3c(c2)oc2ccccc23)n1C	-12%	13%	-18%	2%[12.7 µM]	-2%	-26%
COc1ccc(SCCC(=O)NC23CC4CC(CC(C4)C2)C3)cc1	x	x	1%	x	x	x
Cc1cc(Nc2ccccc2F)n2ncnc2n1	u	50%	u	50µM*	6%	-13%
CC1(C)CC(=O)/C(=N/Nc2ccc(Cl)cc2)CO1	-3%	14%	u	-29%	u	u
Cc1ccc(NC(=O)c2cc(-c3ccncc3)nc3ccccc23)cc1	x	x	17%	x	x	x
O=C1NN(c2ccccc2)C(=O)C1=Cc1ccccc1	11µM*	x	u	x	x	x
O=C(C1=C[C@H](c2ccc(C(F)(F)F)cc2)C[C@H](OCCCCO)O1)N1CCN(Cc2ccccc2)CC1	-4%	26%	-11%	x	-12%	-29%
O=C(Nc1ccc(Nc2ccccc2)cc1)c1ccc(Br)o1	-8%	u	0%	35µM*	22µM*	40µM*
COc1cc2c(cc1OC)CN(C(=O)c1ccc3[nH]c(C)c(C)c3c1)CC2	-5%	-27%	-25%	x	50µM*	u
COCCCN1C(=O)/C(=C/c2ccc(CNS(=O)(=O)c3ccccc3)o2)C(C(=O)OC)=C1C	-19%	-11%	-11%	28µM*	-38%	56µM*
CC(C)(C)CC(=O)Nc1nc2c(s1)C[C@@H]1[C@](C)(CO)[C@H](O)CC[C@@]1(C)[C@@H]2CC(=O)NCc1ccccc1	x	x	-4%	x	x	x
CC1(CCl)N([O-])C2=C(CCCC2)[N+]1=O (configuration not stated)	-16%	31%	u	32µM*	45µM*	-4%
Cc1ccccc1NC(=O)C1CCN(C(=O)c2ccc(F)cc2)CC1	x	12%	-20%	3%[59 µM]	5%	-6%
